Test results published in PubChem BioAssay AID540259 (Broad Institute, 2011).
Potency and affinity values are given separately. Calls of active or inactive are those of the source.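 The calls were made as follows: active = cell killing, meaning signal decrease, with fitted half-maximal dose at or below ten times the top valid tested dose; inconclusive = poor fit, or flat curve with 30 to 70% signal loss; inactive = the rest.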

Test: ATP-based viability loss in HeLa cells – cell-based, CellTiter-Glo luminescence, cherry-pick samples, cytotoxicity control for MITF activator project, dose response (AID 540259);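 also: 0% = DMSO neutral control and -100% = mitoxantrone positive control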
Conditions: 24 h; series mostly up to 35 µM; activity change, negative = cytotoxicity: at the top concentration

SMILES | activity change, negative = cytotoxicity
CCCCCc1ccc(-c2ccc(OC)cc2)nc1 | 4.7% (inactive)
Cc1cc(NC(=O)Nc2ccc3c(ccn3C)c2)sn1 | 12.1% (inactive)
Nc1nc(CSc2ccccn2)nc(Nc2ccccc2)n1 | 13.2% (inactive)
CC(C)(C)n1ncc2c(=O)n(CC(=O)c3ccccc3)cnc21 | -10.5% (inactive)
Cc1cccc(-c2noc(Cc3ccccc3)n2)c1 | 9.03% (inactive)
Cc1ccc(CNc2ccc3c(c2)ncn3C(C)C)cc1 | -10.8% (inactive)
N#C/C(C(=O)N1CCCCC1)=C1\Nc2ccccc2S1 | 9.85% (inactive)
Cn1cccc1C(=O)N/N=C/c1c(Cl)cccc1Cl | 0.429% (inactive)
Cc1ccc(Nc2ncc3c(n2)CC(C)(C)CC3=O)cc1 | 0.285% (inactive)
CC(C)(C)c1ccc(SCCc2ccccn2)cc1 | 10.3% (inactive)
O=C(N/N=C/c1ccc(Cl)cc1Cl)c1cccc(F)c1 | -4.05% (inactive)
COc1ccc(-c2ccc(C(=O)C3CC3)cc2)cc1 | 3.45% (inactive)
Cc1noc(N)c1C(=O)Nc1ccc(C(C)(C)C)cc1 | -8.76% (inactive)
COc1ccccc1C(=O)NCC(=O)Nc1ccc2c(c1)CCC2 | 13.6% (inactive)
COc1ccc(Oc2ncnc3sccc23)cc1 | 2.48% (inactive)
CN(c1ccccc1)c1nc2ccsc2c(=O)s1 | 7.28% (inactive)
Cc1ccc(-n2nnc3ccccc3c2=O)cc1C | -4.59% (inactive)
Cn1c(SCc2c(F)cccc2Cl)nnc1-c1cnccn1 | 2.8% (inactive)
CCn1cnc2cc(NCc3ccccc3Cl)ccc21 | -1.68% (inactive)

SMILES | activity change, negative = cytotoxicity
Cn1ccs/c1=N\C(=O)Nc1ccccc1 | 2.38% (inactive)
CCc1cccc(NC(=O)c2sc3nc4n(c(=O)c3c2C)CCC4)c1 | -1.51% (inactive)
CCN=c1scc(-c2ccc(F)cc2)n1/N=C/c1ccccn1 | 11.2% (inactive)
Cc1nn(-c2ccccn2)c2c1-c1nc(N)ncc1CC2 | -8.29% (inactive)
ClCCn1cnc2c(SCc3ccccc3)ncnc21 | 20% (inactive)
COc1ccc(N=C(C)c2sc3ccccc3c2O)cc1 | 0.743% (inactive)
Cc1cnc(NC(=O)Nc2ccc(Cl)cc2)s1 | 11.5% (inactive)
C=CCNC(=O)c1ccc2nc(Cc3ccc(OC)cc3)oc2c1 | 12.1% (inactive)
Brc1ccccc1-n1nnc(-c2nccs2)n1 | -4.12% (inactive)
O=C(Nc1cccc(F)c1)NC1CCCCCCC1 | -4.47% (inactive)
CCCC(=O)N/C(N)=N/c1nc2ccccc2o1 | 6.9% (inactive)
Oc1nc(Nc2ccccc2)sc1/C=C1\C=Nc2ccccc21 | 4.73% (inactive)
NNC(=O)c1ccc2nc(-c3ccc(Br)cc3)cn2c1 | 11.7% (inactive)
CC1CCc2sc(C(=O)Nc3ccc(C(N)=O)cc3)cc2C1 (configuration not stated) | 10.9% (inactive)
CC(C)(C)N1C(=O)c2ccc(C(=O)Nc3nccs3)cc2C1=O | 12.9% (inactive)
COC(=O)c1ccc(Nc2ncnc3sccc23)cc1 | 11.5% (inactive)
c1cnc(Nc2nc(-c3ccc4ccccc4c3)cs2)nc1 | 4.16% (inactive)
COC(=O)c1ccc(N=NN2CCCCC2)cc1 | 5.75% (inactive)
